# Pf growth 96h – P. falciparum growth inhibition at 96 hours; P. falciparum luciferase reporter growth, 96 h; AID 504834; Potency, µM (series often up to 28.7 µM), for inactives: top-dose activity change, negative = inhibition, usual class: inhibitors; 320,000 compounds, 6.9% hits; further: potency means the concentration at half of the fitted maximal effect; on the % scale 0 is the no-effect control and ±100 the full control effect
#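 Plates of compound plus infected erythrocytes (2% hematocrit, 0.05% parasitemia final) incubate 96 hours, 37 C, 5% CO2. Detection reagent added; reduced luminescence from the parasites' luciferase reporter flags inhibition.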
# Sm TGR block – inhibitors of Schistosoma mansoni thioredoxin glutathione reductase | purified TGR, DTNB reduction, TNB absorbance 405 nm | Potency, µM (highest dose often 114 µM), inactives show at the highest dose activity change, negative = inhibition, hits mostly inhibitors | Q962Y6 | AID 485364 | 360,000 compounds, 3% hits; further: potency means the concentration at half of the fitted maximal effect; on the % scale 0 is the no-effect control and ±100 the full control effect; nearly all actives have a fitted effect of over 60% in size
#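 TGR 20 nM + NADPH 100 uM (dispensed conc.), cpd preinc 15 min RT; start with NADPH (500 uM addition) then DTNB (15 mM addition). Kinetic TNB absorbance, 405 nm filter. Four-parameter Hill fit across titration.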
# NS1 function inh – influenza NS1 inhibition; Potency, µM (doses to about 46.1 µM), for inactives: at the top dose activity, positive = more growth; 270,000 compounds, 0.4% hits; AID 2326; calls by dose curve; further: potency means the concentration at half of the fitted maximal effect; actives are rising curves; nearly all actives have a fitted effect of over 50% in size
#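 Compounds were scored for reversing the slow growth caused by influenza A NS1 in S. cerevisiae, measured by optical density at 600 nm. Assay medium contained 2% galactose at pH 6.0; NS1-free yeast of the same strain were the positive control.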
# Pf growth 48h – P. falciparum growth inhibition at 48 hours (one generation); Potency, µM (highest dose often 28.7 µM), inactives show at the highest dose activity change, negative = inhibition, usual class: inhibitors; P. falciparum luciferase growth in erythrocytes, 48 h; AID 504832; 310,000 compounds, 5.9% hits; further: potency means the concentration at half of the fitted maximal effect; on the % scale 0 is the no-effect control and ±100 the full control effect
#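 Luciferase-expressing P. falciparum in infected erythrocytes (2% hematocrit, 0.1% parasitemia final) in RPMI 1640/0.5% Albumax were exposed to compound for 48 hours at 37 C, 5% CO2; growth read as luminescence.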
# Shiga toxin inh – blocks Shiga toxin action in Vero cells | Vero cells, Shiga toxin protein synthesis inhibition reporter | inhibition, % at 38.7 µM | 290,000 compounds, 9.2% hits | AID 2315; in the data active means inhibition mostly above about 28%, no sharp cut-off; inactive means mostly below about 43%; further: 0% is about no effect
# CHX counter – affects cycloheximide protein synthesis inhibition readout, counter-screen; cell reporter, cycloheximide protein synthesis inhibition counterscreen; max response, %; 300,000 compounds, 12% hits; AID 2314; in the data active means max response mostly above about 13%, no sharp cut-off; inactive means mostly below about 14%; further: read at 38.3 µM for the half of the compounds with a filed dose; 0% is about no effect
# Active calls of the source: *; u = inconclusive; x = no result shown; [ ] = remark or other dose. Hits are enriched below; roughly 21% of the tested compounds scored in any of these assays. Unless noted, the call rests on the fitted dose curve; in most records, active means well fitted curve in the direction sought with a large enough effect; inconclusive means small, poorly fitted or top-dose-only effect, or another doubt; inactive means no such curve, though single readings can be large; an effect the other way counts as inactive or inconclusive.
SMILES,Pf growth 96h,Sm TGR block,NS1 function inh,Pf growth 48h,Shiga toxin inh,CHX counter
CC1CCN(Cc2c(C(=O)N/N=C/c3ccc(C(C)(C)C)cc3)nnn2-c2nonc2N)CC1,u,-27%,10%,u,-2,-2
CC(=O)Nc1cccc(NC(=S)Nc2ccc(F)cc2F)c1,146%,u,x,5%,31,4
S=C(NCCCN1CCOCC1)N1CCN(c2nc(-c3ccccc3)cs2)CC1,63%,5%,6%,u,10,2
CCCCNC(=S)N/N=C/c1sccc1C,u,-3%,x,u,36,9
COc1ccc(CCN(C)CC(=O)Nc2c(C)cc(C)cc2C)cc1OC,u,100µM*,8%,u,-15,-2
COc1ccc(CNC(=O)CCS(=O)(=O)c2cc3c4c(c2)CCN4C(=O)CC3)cc1OC,x,3%,x,x,x,x
Cc1ccc(C2(c3ccccc3)NC(=O)N(CC(=O)NC3CCS(=O)(=O)C3)C2=O)cc1C (stereo unspecified),-29%,1%,x,-12%,x,x
COc1cc(C(=O)Nc2cccc(-c3nnc(-c4ccco4)o3)c2)ccc1OC(C)=O,3%,-3%,2%,u,66*,31*
Cc1ccc(NC(=O)CCNS(=O)(=O)c2ccc3[nH]c(=O)oc3c2)c(Cl)c1,2%,6%,-1%,-8%,-8,1
O=C1[C@H]2[C@@H](c3ccc(F)cc3)N3C(=O)N(c4ccc(Br)cc4)C(=O)[C@@]3(Cc3ccc(Cl)cc3)[C@H]2C(=O)N1C1CCCCC1,3.3µM*,6%,u,u,8,-2
COC(=O)c1cc2c(C)c(C)c3ccccn3c-2c1C(=O)OC,13µM*,-15%,5%,x,-11,-1
CCOc1nc(-c2ccc(C)cc2)ccc1-c1noc(-c2ccccc2F)n1,x,2%,x,x,x,x
c1ccc(COc2ccc(OCCN3CCCC3)cc2)cc1,-20%,8%,3%,76%,69*,50*
O=Cc1ccc(C(=O)O)cc1,42%,3%,x,39%,x,x
CC(C)(C)NC[C@@H](O)c1ccc(O)c(CO)n1,-16%,x,-11%,-3%,x,x
O=C(NCC1CCCO1)C1CC1(c1ccccc1)c1ccccc1 (stereo unspecified),24%,-6%,-4%,2%,-14,-2
CCCCNC(=S)Nc1ccc(OC)nc1,17%,-24%,x,-1%,16,3
NC(=O)c1ccccc1OCC(=O)N1CCCc2ccccc21,9%,-8%,8%,10%,74*,26*
COc1ccc(C(=O)Nc2ccc3oc(Cc4ccc(Cl)cc4)nc3c2)cc1OC,x,3%,18%,x,-9,-5
CC(C)n1cnc2c(N(C)c3ccccc3)nc(N(CCN(C)C)Cc3ccccc3)nc21,0.93µM*,u,-15%,4.7µM*,-8,-9
O=C1CC(N2CCSCC2)C(=O)N1c1cccc(Br)c1 (stereo unspecified),1%,45µM*,x,u,-10,-2
COc1ccc(C)cc1NC(=O)C(c1ccccc1)N1CCN(CC(=O)NC2CC2)CC1 (stereo unspecified),2.1µM*,7%,x,2.3µM*,x,x
CCCCn1c(N)c(N(CCOC)C(=O)c2cc(-c3ccc(OC)cc3)nc3ccccc23)c(=O)[nH]c1=O,u,4%,x,9.3µM*,x,x
CC(C)(C)c1ccc(C(=O)Nc2ccc(C=C(C#N)C#N)cc2)cc1,165%,3.2µM*,-15%,135%,154*,72*
O=c1[nH]c2ccc(NCc3ccc(-c4ccc(F)cc4)o3)cc2[nH]1,x,-3%,x,x,x,x
SMILES,Pf growth 96h,Sm TGR block,NS1 function inh,Pf growth 48h,Shiga toxin inh,CHX counter
CCOc1ccc(/C=C/C(=O)Nc2cccc(C(C)=O)c2)cc1,u,-6%,-3%,123%,64*,27*
CC1CCc2nc(NC(=O)CN3CCN(Cc4ccc5c(c4)OCO5)CC3)sc2C1 (stereo unspecified),u,7%,2%,u,14,5
OC(c1ccc(F)cc1)C(CN1CCOCC1)c1ccccc1 (stereo unspecified),10µM*,-2%,2%,12µM*,-4,-8
COc1cc(/C=C2\C(=N)N3N=C(C)SC3=NC2=O)cc(OC)c1OCCOc1ccccc1C,u,-5%,3%,-2%,x,0
O=[N+]([O-])c1ccccc1N(CC1CO1)S(=O)(=O)c1ccccc1 (stereo unspecified),0%,-8%[57.1 µM],6%,8%,-22,-1
Cc1ccc(/C=C2\SC(=S)N(C3CCS(=O)(=O)C3)C2=O)o1 (stereo unspecified),16%,u,9%,-29%,-25,0
O=C(NCc1ccc(/C=c2\sc3n(c2=O)CCN=3)o1)C(=O)Nc1ccccc1,20%,35µM*,x,18%,26,20
O=C(OCc1nc2ccccc2s1)c1cnccn1,76%,-19%,-62%,137%,93*,32*
Cn1c(C(=O)OC(C(=O)NC2CCCCC2)c2cccnc2)cc2sccc21 (stereo unspecified),u,-12%,-5%,x,15,5
Cc1cccc(NC(=O)c2ccc(-n3cnc4cccnc43)cc2)c1C,x,5%,x,x,x,x
CC1CCN(C(=O)CSc2nnc(-c3cccnc3)o2)CC1,u,-11%,0%,16%,-7,-6
Cc1cccc(-c2nc(CN3CCN(C(=O)C4CCCO4)CC3)cs2)c1 (stereo unspecified),-5%,-1%,-1%,0%,7,7.6*
Cc1sc(NC(=O)Nc2ccccc2)c(C(N)=O)c1C,-28%,15%,-1%,86%,72*,43*
O=C(NC1CCCCC1)C(=O)c1c[nH]c2ccccc12,2%,4%,-18%,66%,69*,32*
OCC1CCN(Cc2nc(Cc3ccccc3Cl)no2)CC1,u,2%,-1%,2%,24,12*
Cc1cc(C)c(S(=O)(=O)Nc2ccc3oc(C)c(C(=O)OC(C)C)c3c2)cc1C,x,-2%,x,x,x,x
CSc1nc2ccc(Nc3nc(N4CCOCC4)nc(N4CCOCC4)n3)cc2s1,x,-1%,4%,9.3µM*,-6,-1
O=C(Nc1ccc([N+](=O)[O-])cn1)c1ccc(Br)o1,44%,0%,2%,45%,70,18*
Cn1cc(C(=O)NCCN2CCN(c3cccc(Cl)c3)CC2)c2c3ccccc3n(C)c2c1=O,u,-9%,-42%,1µM*,5,-2
CCOC(=O)C1=C(O)/C(=C/c2ccccn2)SC1=Nc1ccc(Cl)cc1,15%,-1%,6%,9.3µM*,-11,-1
O=C(COC(=O)Cc1ccccc1F)Nc1cccc(F)c1,10%,1%,x,u,-4,-1
C=C(C)CCC(C)N1CCC(n2nccc2NC(=O)CCCc2ccccc2)CC1 (stereo unspecified),-5%,-3%,-8%,u,14,6
COc1ccccc1OCC(=O)Nc1cc(Cl)ccc1N1CCCCC1,u,-3%,x,10µM*,x,x
Cc1ccc(C)c(-n2c(-c3ccc(Br)cc3)csc2=NC(=O)c2ccccc2F)c1,0.23µM*,16%,29%,0.41µM*,-11,-1

# Bioassay records as filed in PubChem BioAssay.
